Article PMC5836133, “The intracellular immune receptor Rx1 regulates the DNA-binding activity of a Golden2-like transcription factor”
Over roughly 16,000 sequences, “e-score” has its median near -0.044; the highest 2% begin near 0.38. Only a selection was taken, and the highest values are over-represented in it overall.

Target: T1, GST-NbGlk1(82-244) (Nicotiana benthamiana)
T1 chain: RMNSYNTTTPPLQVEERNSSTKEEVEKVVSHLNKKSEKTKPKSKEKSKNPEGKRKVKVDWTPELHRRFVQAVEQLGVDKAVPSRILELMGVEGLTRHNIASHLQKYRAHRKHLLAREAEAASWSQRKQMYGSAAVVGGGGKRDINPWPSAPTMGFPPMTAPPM
Assay: protein-binding microarray; NbGlk1 is a Golden2-like transcription factor of Nicotiana benthamiana; high values mean tight binding
Conditions: protein: recombinant; tags: GST (pTH6838); dsDNA, one strand shown

Sequence | binding signal [E-score]
AGATATCT | 0.48 ± 0.00495
AAAAATAT | 0.3 ± 0.0471
AATCTGGC | 0.416 ± 0.0222
AAGATACG | 0.319 ± 0.0229
CAAATCGA | 0.28 ± 0.0483
AGATCGCA | 0.396 ± 0.016
ATACGCAT | 0.204 ± 0.0532
AGATCCTG | 0.369 ± 0.0433
AGATTCCC | 0.493 ± 0.00512
ATATCATA | 0.307 ± 0.0181
CAGCAATC | 0.339 ± 0.0127
AATCAACT | 0.274 ± 0.00959
AGAAGATC | 0.383 ± 0.0277
ATTCCCGA | 0.333 ± 0.0675
ACAAATAT | 0.313 ± 0.0317
AAAATCCT | 0.433 ± 0.0284
AGATTTTC | 0.4879 ± 0.00245
ATATATTC | 0.281 ± 0.0514
AATCGAGC | 0.207 ± 0.052
AATCGTCT | 0.277 ± 0.0759
AATCAAGA | 0.308 ± 0.0329
AGTGGATA | 0.257 ± 0.0756

Sequence | binding signal [E-score]
ATAAAATC | 0.409 ± 0.00541
AGGGCAAT | 0.201 ± 0.0755
AGATACTG | 0.33 ± 0.00398
AAATCTCC | 0.439 ± 0.00952
ATCCTTTA | 0.274 ± 0.0111
AATTAGAT | 0.224 ± 0.00637
AAAAATAA | 0.229 ± 0.0366
AAATTCTC | 0.283 ± 0.0053
AATCATCA | 0.212 ± 0.0286
ACAGAATA | 0.257 ± 0.0299
CACACAGA | 0.201 ± 0.0131
AAAAATCC | 0.437 ± 0.00502
AAAGATAC | 0.21 ± 0.0674
AATATCAT | 0.282 ± 0.0333
AAATTCGC | 0.284 ± 0.0251
ACAGATAT | 0.415 ± 0.0135
AAATCATT | 0.223 ± 0.00449
AAATTCTA | 0.245 ± 0.0867
ATGGGAAT | 0.296 ± 0.0441
ATAGATTA | 0.339 ± 0.0049
AATCAAGT | 0.233 ± 0.1
ATTATTAA | 0.205 ± 0.0755

Sequence | binding signal [E-score]
AAATGGAT | 0.235 ± 0.0673
AGATCTAG | 0.349 ± 0.0106
AAGAATCT | 0.449 ± 0.0147
AAAGATTT | 0.427 ± 0.00822
ACTGAAAT | 0.278 ± 0.0182
ATCATAAA | 0.232 ± 0.00949
ACCAATAT | 0.204 ± 0.0315
AATCCGTA | 0.337 ± 0.0439
AGTAATCG | 0.296 ± 0.00931
CACGAATC | 0.332 ± 0.0173
ATCGTAAT | 0.375 ± 0.0645
ATCGTATC | 0.36 ± 0.0262
ATCGTAAC | 0.244 ± 0.00995
ATCTTGTA | 0.28 ± 0.00362
ACAATCCA | 0.3331 ± 0.000895
ATCGTCTA | 0.208 ± 0.048
ATCTGGTG | 0.3327 ± 0.000333
ATTCGGGA | 0.286 ± 0.0532
AAATCACT | 0.26 ± 0.0391
ACGCGTAT | 0.211 ± 0.0436
AATCGCAA | 0.359 ± 0.0518
AAATCAAC | 0.349 ± 0.0103

Sequence | binding signal [E-score]
AATTCTCT | 0.225 ± 0.0473
AAATCAGC | 0.363 ± 0.0041
ATCGCATG | 0.29 ± 0.0714
AAATATGA | 0.226 ± 0.0549
AATCGCAT | 0.274 ± 0.0414
ATTTCGGC | 0.283 ± 0.0422
AATCGCTG | 0.234 ± 0.00581
ATTCTTAG | 0.253 ± 0.0124
AATCCGTC | 0.39 ± 0.0333
CAAATATA | 0.245 ± 0.00998
AATCCAAA | 0.4128 ± 0.00044
ACTAAATC | 0.213 ± 0.00269
AACAAATC | 0.302 ± 0.043
ATTCCACC | 0.235 ± 0.0237
AATCCATT | 0.38 ± 0.039
ATATCCGC | 0.4112 ± 0.0033
AATCTTTA | 0.352 ± 0.0119
AGAGATCG | 0.303 ± 0.0386
AGGGTAAT | 0.262 ± 0.0657
ATTTCAAG | 0.23 ± 0.00665
